Shown are actives, neighbours in structure and some others; about 7.6% of the full set was active somewhere.
RORgamma inh: blocks mouse ROR gamma transcriptional activity | P51450 | Drosophila S2 Gal4-RORgamma UAS-luciferase reporter, 20 h | Potency, µM (doses to about 53.6 µM), without a hit: at the top dose activity change, negative = inhibition, usual class: inhibitors | actives 5.4% (n = 310,000); note: potency is the fitted concentration of half-maximal effect; % is set by controls: 0 for no effect and ±100 for the full control effect; nearly all actives have a fitted effect of over 60% in size
Target sequence (P51450 whole entry, looked up, the tested form may be a part): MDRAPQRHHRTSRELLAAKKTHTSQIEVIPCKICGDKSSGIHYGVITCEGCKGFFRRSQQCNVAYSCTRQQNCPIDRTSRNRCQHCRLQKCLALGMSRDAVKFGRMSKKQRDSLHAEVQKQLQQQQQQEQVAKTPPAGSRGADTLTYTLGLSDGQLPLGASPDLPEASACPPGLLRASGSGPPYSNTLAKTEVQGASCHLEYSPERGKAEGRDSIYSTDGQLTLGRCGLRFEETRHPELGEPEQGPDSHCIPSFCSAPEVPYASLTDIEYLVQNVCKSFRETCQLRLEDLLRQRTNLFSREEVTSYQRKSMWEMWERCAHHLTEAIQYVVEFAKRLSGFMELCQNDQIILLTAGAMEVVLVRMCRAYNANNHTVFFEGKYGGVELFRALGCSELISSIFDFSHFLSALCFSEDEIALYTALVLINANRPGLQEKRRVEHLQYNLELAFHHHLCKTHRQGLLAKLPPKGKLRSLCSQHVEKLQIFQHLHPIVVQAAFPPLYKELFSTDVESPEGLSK
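Drosophila S2 cells stably expressing Gal4-DBD/mouse RORγ fusion under metallothionein promoter plus UAS-luciferase; compound 1 h, then 700 uM CuSO4 induction for 20 h at ambient temperature; inhibition read as reduced luminescence.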
ELG1 DNA repair: ELG1-dependent DNA repair inhibition; HEK293T ELG1-luciferase reporter, luminescence, 16 h; DNA damage induced by 5-fluorouridine; Potency, µM (highest dose often 46.1 µM), for the others: at the highest dose activity change, negative = inhibition, most hits filed as inhibitors; actives 2.3% (n = 330,000); note: potency is the fitted concentration of half-maximal effect; % is set by controls: 0 for no effect and ±100 for the full control effect; nearly all actives have a fitted effect of over 55% in size
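HEK293T cells expressing luciferase-tagged ELG1 (2,000/well) received 5-Fluorouridine plus compound or DMSO for 16 hr at 37 °C. Luciferase was read by ONE-Glo luminescence after 30 min at room temperature.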
Giardia kill: Giardia lamblia killing. Giardia lamblia trophozoite viability. activity change, % at 7.66 µM, hits read low. actives 0.15% (n = 340,000); in the data active = activity change below about -80%; inconclusive = between about -30% and that limit;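 note: parasites exposed to compound for two days anaerobically before the ATP read; % is set by controls: 0 for no effect and ±100 for the full control effect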
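Media and compound were dispensed first, then trophozoites at 100 cells/well; plates sat 48 hrs at 37 deg C without oxygen before ATP luminescence reagent was added and read after 15-30 min at room temperature.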
p53 reactivator: mutant p53 re-activation in reporter cells; actives 0.063% (n = 320,000); H1299 p53-A138V BP100-luciferase reporter, luminescence, 24 h; Potency, µM (series often up to 92.2 µM), for inactives: at the top dose activity change, positive = activation, actives largely listed as activators; note: potency is the fitted concentration of half-maximal effect; % of control where 0% means no effect; nearly all actives have a fitted effect of over 45% in size
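p53-null H1299 cells stably carrying temperature-sensitive p53-A138V and a BP100-luciferase reporter were pinned with compounds (4-point, 1:5 series) and held 24 hrs at 37 deg C. Luminescence was read 10 min after detection reagent.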
BRCA1 expr act: activators of BRCA1 expression; MCF7-BRCA1-FFLuc reporter, luminescence, 48 h; response scale: scaled: vehicle 0%, 10 µM genistein 100%; Potency, µM (series often up to 46.1 µM), for inactives: at the highest dose activation, actives largely listed as activators; actives 1.1% (n = 380,000); note: potency is the fitted concentration of half-maximal effect; nearly all actives have a fitted effect of over 80% in size
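Luminescence from a BRCA1-driven firefly luciferase in MCF7 cells was read after 48 h compound exposure at 37 C. Data normalized against DMSO and a 10microM genistein activation control, then curve-fitted across the titration.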
VP16 counter: inhibits Gal4-VP16 luciferase reporter, ROR gamma counter-screen; Drosophila S2 Gal4-VP16 UAS-luciferase, luminescence, 20 h; Potency, µM (top dose mostly 53.6 µM), for the others: at the highest dose activity, negative = inhibition, usual class: inhibitors; actives 3.5% (n = 310,000); AID 2546;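 note: Gal4-VP16 expression switched on by copper sulfate through the metallothionein promoter; potency is the fitted concentration of half-maximal effect; % is set by controls: 0 for no effect and ±100 for the full control effect; nearly all actives have a fitted effect of over 50% in size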
Numbers without * were called inactive; ? = inconclusive; . = no result given; [ ] = another dose, or the depositor's remark. Unless noted, calls come from the whole dose curve; as a rule, active = well fitted curve in the direction sought with a large enough effect; inconclusive = small, poorly fitted or top-dose-only effect, or another doubt; inactive = no such curve, though single readings can be large; an effect the other way counts as inactive or inconclusive.

SMILES | RORgamma inh | ELG1 DNA repair | Giardia kill | p53 reactivator | BRCA1 expr act | VP16 counter
CC(C)(C)OC(=O)CNC(=O)c1[nH]cnc1C(=O)Nc1ccc(Cl)cc1 | 4.5µM* | -16% | -18 | 5% | -35% | 13µM*
COc1ccc(Nc2nc3ccccc3c(=O)s2)c(OC)c1 | ? | 10% | -8 | -7% | 6% | ?
Cc1ccc(-c2csc3nc(CN(C)Cc4ccccc4)[nH]c(=O)c23)cc1 | 1.3µM* | -12% | -1 | 0% | 2% | 6.3µM*
CCn1c(=O)cc(OCC(=O)Nc2cccc(C)n2)c2ccccc21 | -16% | 4% | 3 | -3% | -1% | -1%
CC(=O)Nc1ccc(S(=O)(=O)NCC(=O)OCC(=O)NCc2ccco2)cc1 | . | 15% | 13 | 3% | 1% | .
COc1ccc(CN2C(=O)C(CC(=O)NCCc3ccccn3)CC(C(=O)N3CCOCC3)=C2C)cc1 (configuration not stated) | . | . | . | . | 5% | .
COC(=O)CCC(=O)Nc1ccc2oc3c(c2c1)CCCC3 | 37% | 14% | -8 | -3% | -32% | 1%
COc1ccc(C2(c3ccc(OC)cc3)NC(=O)N(CC(=O)NC3(C#N)CCCCC3)C2=O)cc1 | . | 3% | 17 | 15% | -17% | .
O=C1OCCN1C(=O)[C@H]1[C@H](c2ccc(Cl)cc2)C(c2ccc(F)cc2)=NN1c1ccc(Br)cc1 | 4%[40.7 µM] | ? | -20 | 13% | -49% | -15%[40.7 µM]
Cc1ccccc1NC(=S)Nc1ccc2[nH]c(=O)[nH]c2c1 | -28% | 2% | ? | -1% | 0% | 1%
O=[N+]([O-])c1cc([N+](=O)[O-])c2c(=Nc3ccccc3)n(-c3ccccc3)n(O)c2c1 | 13µM* | -6% | -10 | 8% | -75% | ?
CCCCNC(=S)N(C)/N=C/c1c(C)[nH]c2ccccc12 | 13µM* | -6% | 5 | -2% | -48% | ?
CC1=NN(C(=O)CSCc2ccccc2)C(O)(c2ccc(Cl)cc2)C1 (configuration not stated) | 10µM* | -13% | 13 | -2% | -15% | ?
COc1ccccc1NC(=O)c1csc2c1CCC(C)C2 (configuration not stated) | -7% | 6% | 9 | 0% | 19% | ?
O=C(Nc1ccc(-c2csc(Nc3ccccc3)n2)cc1)c1ccccc1 | 22% | -23% | 16 | . | -38% | 8%
CCC(=O)NCCNc1nc2cc(C)cc(C)c2cc1C#N | -25% | ? | 22 | -4% | 5% | 2%
COc1ccc(Cn2ccnc2SCC(=O)Nc2ccccc2)cc1 | 2% | -7% | 2 | -20% | -18% | 2%
CC(c1ccc(F)cc1)n1c(-c2ccc3ccccc3n2)n[nH]c1=S (configuration not stated) | 0.89µM* | 18% | -1 | 5% | -1% | 3.5µM*
CC(Oc1ccccc1)C(=O)NC1C(=O)N2C(C(=O)O)C(C)(C)S[C@@H]12 (some centres not stated) | -14% | . | . | . | . | -1%
Cc1sc(NC(=O)CN2CCN(c3ccccn3)CC2)c(C#N)c1C | ? | 12µM* | 44 | -4% | -18% | 28%
CCCCNc1nc(N(C)c2ccccc2)nc(-n2ccnc2)n1 | 10µM* | ? | -15 | 18% | -53% | ?
Cc1cccc(-c2cc3nc(C)cc(C)n3n2)c1 | -37% | ? | -13 | 14% | 1.6µM* | -14%
CN1CCN(c2ccc(NC(=O)c3ccc([N+](=O)[O-])o3)cc2Cl)CC1 | ? | ? | ? | -19% | -85% | ?
S=c1[nH]nc(-c2cc(-c3ccccc3)n[nH]2)n1/N=C/c1ccc(Cl)cc1 | ? | 0% | 10 | 4% | 8% | ?
CCc1nc2c(cnn2-c2ccc(Cl)cc2)c(=O)n1-c1ccc2c(c1)OCCO2 | -3% | 0% | 0 | 2% | -42% | 7%
SMILES | RORgamma inh | ELG1 DNA repair | Giardia kill | p53 reactivator | BRCA1 expr act | VP16 counter
O=C(Nc1ccc2c(c1)OCO2)Nc1ccc(Br)cn1 | ? | ? | -18 | ? | 2.8µM* | 1%
O=C(N/N=C/c1c(O)ccc2ccccc12)c1ccc[n+](CCO)c1 | -59% | 0% | 11 | -4% | -46% | -2%
CCCN1CN(Cc2ccccc2)CNC1=S | 6.3µM* | 25% | -9 | -4% | -2% | 7.1µM*
CN(C)/N=C/c1ccc(/C=N/NC(N)=S)o1 | 14µM* | 11% | -11 | 5% | -7% | ?
COc1ccc(OC)c(C2=C/C(=C/c3ccccn3)C(=O)O2)c1 | -20% | 9% | 15 | 1% | 2% | -11%[10 µM]
Cn1ncc(Cl)c(Oc2ccccc2)c1=O | 7% | 29% | -5 | 0% | -9% | -6%
Cc1ccc([N+](=O)[O-])cc1N | 2% | 19% | -24 | -2% | -14% | 0%
CCOC(=O)c1ccc(O)c(-n2cc3c(c2-c2ccccc2)c(=O)n(C)c(=O)n3C)c1 | . | . | . | . | 0% | .
CCOC(=O)C(=Cc1ccc(OCc2ccc([N+](=O)[O-])cc2)c(OC)c1)C(=O)OCC | 14µM* | 18µM* | -7 | -12% | -97% | ?
Cc1cnccc1CN(C)Cc1nc(Cc2ccccc2Cl)no1 | ? | -12% | -9 | -2% | 0% | ?
Cc1nn2c(SCC(=O)c3cccs3)cc(C(C)(C)C)nc2c1-c1ccccc1 | 10µM* | ? | -1 | 0% | -44% | 7.1µM*
CNC(=S)NNC(=O)COc1cccc(C)c1C | 1.4µM* | 24% | 10 | -4% | 0% | 7.1µM*
CC(C)C[C@H](NC(=O)c1nc[nH]c1C(=O)NC1CCN(C(=O)OC(C)(C)C)CC1)C(=O)OC(C)(C)C | 3.2µM* | -12% | -13 | -12% | -46% | 7.1µM*
O=C1NC[C@@H](CCCCN2C[C@H](Cc3ccccc3)N(CCC3CCCCC3)C(=O)C2=O)N(Cc2ccccc2)C1=O | . | . | . | . | -4% | .
O=C(/C=C/Nc1ccc(F)cc1F)c1cccs1 | 1.6µM* | ? | -24 | 26% | 0% | 2.5µM*
CC(=O)c1ccc(OC(C)c2nc3ccccc3s2)cc1 (configuration not stated) | ? | ? | 2 | 24% | 6.3µM* | 23%
C=CCN(CC=C)S(=O)(=O)c1ccc(NC(=S)NC(=O)/C=C/c2ccc(C)cc2)cc1 | 10µM* | . | -23 | . | -18% | ?
Cc1ccc(NC(=S)NCCc2ccc(F)cc2)c(C)c1 | 4.5µM* | 5% | -26 | 15% | 18% | 5µM*
CCOC(=O)c1ccc(NC(=O)c2nc(S(=O)(=O)Cc3ccccc3)ncc2Cl)cc1 | 7.9µM* | ? | 1 | -19% | -48% | 4.5µM*
